The source made the active and inactive calls.
Legend:
[1] = tested on: Plasmodium falciparum Sir2 (PF13_0152, Sir2A); experiment: pfSir2 binders on small-molecule microarrays, primary screen, biochemical, small-molecule microarray, 635 nm fluorescence (AID 1098); conditions: small-molecule microarray binding, fluorescence 635 nm; higher = more signal;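 further: score merges spot fluorescence intensity with its signal-to-noise ratio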
[2] = small-molecule microarray binders of probe aDKK1, primary screen, biochemical, biotinylated probe, 635/667 nm fluorescence (AID 1099); conditions: higher = more signal;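 further: score merges 667nm spot fluorescence with signal to noise across triplicate slides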
[3] = small-molecule microarray binders of probe aCHRDL2, primary screen, biochemical, biotinylated probe, 635/667 nm fluorescence (AID 1100); conditions: higher = more signal
[4] = splicing luciferase reporter signal modulators, primary screen, spliceosome inhibition project, cell-based, HEK293, splice +/- reporter (AID 1101); conditions: luminescence, 24 h, higher = more signal, called active from +8 up or from −8 down;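 further: HEK293 cells carrying a splicing-competent luciferase reporter gene; test concentration not given here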
[5] = molecular target: Fibroblast growth factor 10 (Homo sapiens) (UniProt O15520); experiment: FGF10 binders on small-molecule microarrays, primary screen, biochemical, small-molecule microarray, 635 nm fluorescence (AID 1102); conditions: FGF10 binding, fluorescence 635 nm, higher = more signal
[6] = tested on: glycogen synthase kinase-3 (GSK3A per assay name; protocol says GSK3B); experiment: GSK3 binders on small-molecule microarrays, primary screen, biochemical, small-molecule microarray, 635 nm fluorescence, GSK3A (AID 1103); conditions: small-molecule microarray binding, fluorescence 635 nm; higher = more signal; further: the record names both GSK3A and GSK3B
[7] = molecular target: Epidermal growth factor receptor (Homo sapiens) (UniProt P00533); experiment: EGFR binders on small-molecule microarrays, primary screen, biochemical, small-molecule microarray, 635 nm fluorescence (AID 1104); conditions: EGFR binding, higher = more signal;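 further: score merges 667 nm emission intensity with spot signal to noise over triplicate slides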
[8] = molecular target: Follistatin-related protein 3 (Homo sapiens) (UniProt O95633); experiment: FSTL3 binders on small-molecule microarrays, primary screen, biochemical, small-molecule microarray, 635 nm fluorescence (AID 1105); conditions: FSTL3 binding, higher = more signal;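 further: score merges emission near 667 nm and signal to noise per printed spot across three slides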
[9] = molecular target: Dickkopf-related protein 1 (Homo sapiens) (UniProt O94907); experiment: DKK1 binders on small-molecule microarrays, primary screen, biochemical, small-molecule microarray, 635 nm fluorescence scan (AID 1106); conditions: DKK1 binding, higher = more signal;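 further: score merges emission near 667 nm with signal to noise over three replicate slides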
[10] = tested on: Inhibin beta A chain (activin A); experiment: INHBA (activin A) binders on microarrays, primary screen, biochemical, small-molecule microarray, 635 nm fluorescence scan (AID 1107); conditions: small-molecule microarray binding, higher = more signal;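 further: mouse activin A protein probed at 4.33 µg/mL on printed slides; score merges bound-protein fluorescence near 667 nm with spot signal-to-noise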
[11] = tested on: Human papillomavirus type 1a protein E7 (residues 44-93); experiment: HPV1a E7 fragment binders on microarrays, primary screen, biochemical, small-molecule microarray, residues 44-93, 635 nm fluorescence (AID 1108); conditions: small-molecule microarray binding, fluorescence 635 nm; higher = more signal;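 further: E7 fragment applied at 1 µg/mL in TBST for 1 h at 4 C; score combines spot fluorescence with its signal to noise ratio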
[12] = modulators of HCV replicon luciferase signal, primary screen, HCV replication inhibitor project, Huh7 cells, luciferase reporter (AID 1109); conditions: 48 h, higher = more signal;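 further: huh7 hepatoma cells harbouring a luciferase neomycin HCV replicon reporter; luciferase luminescence as measure of HCV replicon replication; test concentration not given here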
[13] = molecular target: Left-right determination factor 2 (Homo sapiens) (UniProt O00292); experiment: LEFTY2 binders on small-molecule microarrays, primary screen, biochemical, small-molecule microarray, 635 nm fluorescence scan (AID 1110); conditions: LEFTY2 binding, higher = more signal
[14] = molecular target: Calmodulin-1 (Homo sapiens) (UniProt P0DP23); experiment: CALM1 binders on microarrays, EGTA buffer, profiling panel, biochemical, small-molecule microarray, Cy5-labelled CALM1 (AID 1111); conditions: Cy5-CALM1 binding fluorescence, higher = more signal;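 further: labelled calmodulin applied in Tris saline Tween buffer holding calcium plus EGTA and DTT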
[15] = molecular target: Calmodulin-1 (Homo sapiens) (UniProt P0DP23); experiment: calcium-bound CALM1 binders on microarrays, profiling panel, artefact control for SMM control-protein annotation, biochemical, small-molecule microarray, Cy5-labelled CALM1, plus calcium (AID 1112); conditions: Cy5-CALM1 binding fluorescence, higher = more signal;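 further: score merges spot fluorescence with signal to noise from triplicate slides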
[16] = small-molecule microarray binders of probe aWnt5a, primary screen, biochemical, biotinylated probe, 635/667 nm fluorescence (AID 1113); conditions: higher = more signal;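 further: score merges 667 nm fluorescence intensity with signal-to-noise per printed feature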
[17] = small-molecule microarray binders of probe aShh, primary screen, biochemical, biotinylated probe, 635/667 nm fluorescence (AID 1114); conditions: higher = more signal;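 further: probe is biotin-labelled aShh protein from a stem cell growth factor screen; measures binding of labelled protein to compounds printed on the slide; score merges feature fluorescence at 667 nm with signal-to-noise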
[18] = small-molecule microarray binders of probe aNog, primary screen, biochemical, biotinylated probe, 635/667 nm fluorescence (AID 1115); conditions: higher = more signal;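 further: probe is biotinylated aNog protein used at 0.15 µg/mL for 1 h at 4 C; z-score combines 667 nm fluorescence of each spot with its signal to noise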
[19] = molecular target: Torsin-1A-interacting protein 1 (Homo sapiens) (UniProt Q5JTV8); experiment: LAP1 binders from COS7 cell lysate, primary screen, small-molecule microarray, 635/667 nm fluorescence (AID 1116); conditions: COS7-hLAP1 lysate binding, 635 nm fluorescence, higher = more signal
[20] = molecular target: Alpha-bungarotoxin (Bungarus multicinctus) (UniProt P60615); experiment: alpha-bungarotoxin binders on microarray, profiling panel, artefact control for SMM control protein annotation, biochemical, small-molecule microarray, Alexa647 label, 635/667 nm fluorescence (AID 1117); conditions: alpha-BTX-A647 binding fluorescence, higher = more signal
Alpha-bungarotoxin (Bungarus multicinctus), sequence (P60615 whole entry, looked up): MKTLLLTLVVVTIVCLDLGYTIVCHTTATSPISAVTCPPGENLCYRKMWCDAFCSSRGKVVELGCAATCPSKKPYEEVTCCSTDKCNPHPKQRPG

Left-right determination factor 2 (Homo sapiens), sequence (O00292 whole entry, looked up): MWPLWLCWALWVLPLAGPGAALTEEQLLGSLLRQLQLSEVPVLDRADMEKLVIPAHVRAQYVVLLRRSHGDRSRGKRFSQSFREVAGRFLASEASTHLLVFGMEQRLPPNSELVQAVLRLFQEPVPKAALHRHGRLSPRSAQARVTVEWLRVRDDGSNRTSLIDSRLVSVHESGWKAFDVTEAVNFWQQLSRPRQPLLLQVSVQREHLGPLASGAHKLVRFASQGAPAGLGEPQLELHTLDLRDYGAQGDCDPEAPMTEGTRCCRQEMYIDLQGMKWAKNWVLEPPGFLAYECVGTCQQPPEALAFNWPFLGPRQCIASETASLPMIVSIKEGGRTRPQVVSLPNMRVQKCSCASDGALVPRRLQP
Follistatin-related protein 3 (Homo sapiens), sequence (O95633 whole entry, looked up): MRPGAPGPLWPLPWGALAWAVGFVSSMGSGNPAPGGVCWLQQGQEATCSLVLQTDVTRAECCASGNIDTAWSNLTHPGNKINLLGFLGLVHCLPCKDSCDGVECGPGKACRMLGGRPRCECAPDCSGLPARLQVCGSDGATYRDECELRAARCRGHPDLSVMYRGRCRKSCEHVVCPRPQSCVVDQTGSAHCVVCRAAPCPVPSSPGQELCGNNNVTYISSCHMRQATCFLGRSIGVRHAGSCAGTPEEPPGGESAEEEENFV
Epidermal growth factor receptor (Homo sapiens), sequence (P00533 whole entry, looked up): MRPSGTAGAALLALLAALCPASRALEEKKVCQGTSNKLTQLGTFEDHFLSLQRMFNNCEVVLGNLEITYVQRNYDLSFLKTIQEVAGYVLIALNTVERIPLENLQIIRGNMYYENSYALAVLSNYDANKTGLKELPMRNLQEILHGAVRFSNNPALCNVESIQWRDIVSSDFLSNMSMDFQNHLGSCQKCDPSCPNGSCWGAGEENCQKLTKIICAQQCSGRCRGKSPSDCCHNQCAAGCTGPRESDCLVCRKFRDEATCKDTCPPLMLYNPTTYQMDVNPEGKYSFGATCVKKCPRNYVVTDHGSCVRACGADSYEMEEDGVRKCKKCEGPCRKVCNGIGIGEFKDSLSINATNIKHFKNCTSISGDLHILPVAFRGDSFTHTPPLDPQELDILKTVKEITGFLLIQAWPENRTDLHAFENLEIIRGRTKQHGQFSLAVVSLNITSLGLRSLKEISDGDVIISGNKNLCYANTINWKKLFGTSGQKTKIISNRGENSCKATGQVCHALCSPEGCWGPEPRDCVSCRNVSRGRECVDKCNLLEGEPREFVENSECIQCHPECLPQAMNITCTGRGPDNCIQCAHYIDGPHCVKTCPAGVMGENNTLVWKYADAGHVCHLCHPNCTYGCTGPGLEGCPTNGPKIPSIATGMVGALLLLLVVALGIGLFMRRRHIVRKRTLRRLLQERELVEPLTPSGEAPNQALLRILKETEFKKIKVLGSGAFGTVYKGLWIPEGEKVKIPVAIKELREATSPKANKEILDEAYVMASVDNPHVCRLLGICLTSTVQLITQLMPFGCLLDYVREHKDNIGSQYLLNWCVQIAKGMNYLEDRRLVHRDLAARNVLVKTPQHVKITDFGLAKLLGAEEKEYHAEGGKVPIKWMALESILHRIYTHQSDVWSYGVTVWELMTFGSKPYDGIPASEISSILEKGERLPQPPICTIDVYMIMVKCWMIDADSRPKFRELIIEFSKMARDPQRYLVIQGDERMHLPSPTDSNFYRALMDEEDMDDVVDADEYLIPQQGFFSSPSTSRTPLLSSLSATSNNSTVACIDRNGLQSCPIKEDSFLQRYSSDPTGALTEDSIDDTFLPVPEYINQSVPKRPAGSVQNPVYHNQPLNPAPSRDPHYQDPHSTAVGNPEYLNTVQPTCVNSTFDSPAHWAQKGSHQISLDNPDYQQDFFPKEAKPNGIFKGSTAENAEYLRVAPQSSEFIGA
Fibroblast growth factor 10 (Homo sapiens), sequence (O15520 whole entry, looked up): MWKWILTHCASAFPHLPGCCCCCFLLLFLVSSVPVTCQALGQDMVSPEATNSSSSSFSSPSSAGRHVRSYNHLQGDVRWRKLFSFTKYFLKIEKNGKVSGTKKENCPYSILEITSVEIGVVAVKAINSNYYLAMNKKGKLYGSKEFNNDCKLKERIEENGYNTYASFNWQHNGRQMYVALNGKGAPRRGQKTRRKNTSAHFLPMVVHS
Dickkopf-related protein 1 (Homo sapiens), sequence (O94907 whole entry, looked up): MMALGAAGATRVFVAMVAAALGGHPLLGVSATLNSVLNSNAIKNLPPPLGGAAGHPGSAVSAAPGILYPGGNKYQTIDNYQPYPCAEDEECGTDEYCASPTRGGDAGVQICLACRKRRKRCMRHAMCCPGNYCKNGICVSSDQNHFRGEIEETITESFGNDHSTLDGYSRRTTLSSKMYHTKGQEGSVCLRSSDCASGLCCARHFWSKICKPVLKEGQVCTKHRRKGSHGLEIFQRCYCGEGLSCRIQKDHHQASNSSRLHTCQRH
Torsin-1A-interacting protein 1 (Homo sapiens), sequence (Q5JTV8 whole entry, looked up): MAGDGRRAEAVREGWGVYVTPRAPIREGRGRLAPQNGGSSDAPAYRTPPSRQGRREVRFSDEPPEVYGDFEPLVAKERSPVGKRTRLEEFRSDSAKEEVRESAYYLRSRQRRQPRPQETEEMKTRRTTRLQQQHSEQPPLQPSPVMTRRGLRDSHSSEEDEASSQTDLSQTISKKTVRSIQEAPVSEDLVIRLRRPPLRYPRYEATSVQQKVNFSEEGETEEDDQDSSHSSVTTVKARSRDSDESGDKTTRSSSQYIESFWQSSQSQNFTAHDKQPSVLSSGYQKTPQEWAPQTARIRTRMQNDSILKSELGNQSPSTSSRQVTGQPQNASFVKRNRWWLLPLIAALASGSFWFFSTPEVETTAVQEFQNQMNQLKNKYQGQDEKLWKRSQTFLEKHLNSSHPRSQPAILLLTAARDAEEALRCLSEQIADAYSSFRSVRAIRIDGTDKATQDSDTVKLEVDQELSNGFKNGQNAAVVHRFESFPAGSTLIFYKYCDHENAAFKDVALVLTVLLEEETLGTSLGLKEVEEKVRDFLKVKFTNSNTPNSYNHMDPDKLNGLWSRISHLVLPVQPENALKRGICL

Compound: [N-]=[N+]=Nc1ccccc1[C@@H]1OC(c2ccc(OCCCO)cc2)=N[C@]1(Cc1ccccc1)C(=O)N1CCCCC1
- composite z-score [1]: 1.16
- composite z-score [2]: 0.374
- composite z-score [3]: 0.711
- z-score [4]: 0.745 (inactive)
- composite z-score [5]: 1.43
- composite z-score [6]: 0.769
- composite z-score [7]: 0.332
- composite z-score [8]: 1.07
- composite z-score [9]: -0.0165
- composite z-score [10]: 0.441
- composite z-score [11]: 1.46
- z-score [12]: -2.57
- composite z-score [13]: 0.0418
- composite z-score [14]: 1.43
- composite z-score [15]: 0.748
- composite z-score [16]: 0.0484
- composite z-score [17]: 0.337
- composite z-score [18]: 1.37
- composite z-score [19]: 1.57
- composite z-score [20]: 1.25

Compound: CC(C)(C)OC(=O)COc1cccc(C(=O)CCN2CCOCC2)c1
- composite z-score [1]: 0.213
- composite z-score [2]: 0.684
- composite z-score [3]: 0.929
- z-score [4]: 0.849 (inactive)
- composite z-score [5]: -0.189
- composite z-score [6]: 0.136
- composite z-score [7]: -0.67
- composite z-score [8]: -0.272
- composite z-score [9]: -0.285
- composite z-score [10]: 1.54
- composite z-score [11]: 0.219
- z-score [12]: -1.7
- composite z-score [13]: 0.0527
- composite z-score [14]: -0.501
- composite z-score [15]: -0.841
- composite z-score [16]: -0.192
- composite z-score [17]: -0.193
- composite z-score [18]: -0.419
- composite z-score [19]: -0.0786
- composite z-score [20]: -0.204

Compound: [N-]=[N+]=Nc1ccccc1C[C@]1(C(=O)NCCN2CCOCC2)COC(c2ccc(OCCCO)cc2)=N1
- composite z-score [1]: 1.01
- composite z-score [2]: 0.424
- composite z-score [3]: 0.909
- z-score [4]: -0.388 (inactive)
- composite z-score [5]: 0.318
- composite z-score [6]: 1.3
- composite z-score [7]: -0.408
- composite z-score [8]: -0.264
- composite z-score [9]: 0.234
- composite z-score [10]: 0.472
- composite z-score [11]: 1.4
- z-score [12]: -1.92
- composite z-score [13]: 0.795
- composite z-score [14]: 0.76
- composite z-score [15]: -0.553
- composite z-score [16]: -0.349
- composite z-score [17]: -0.221
- composite z-score [18]: 0.624
- composite z-score [19]: 0.101
- composite z-score [20]: 0.536

Compound: COc1ccccc1CN1C(=O)c2ccccc2[C@](Cc2ccccc2I)(C(=O)O)[C@@H]1c1ccc(CO)cc1
- composite z-score [1]: 1.19
- composite z-score [2]: 0.552
- composite z-score [3]: 0.485
- z-score [4]: -0.498 (inactive)
- composite z-score [5]: 1.2
- composite z-score [6]: 0.941
- composite z-score [7]: 0.719
- composite z-score [8]: 0.993
- composite z-score [9]: 0.441
- composite z-score [10]: 0.933
- composite z-score [11]: 1.42
- z-score [12]: -0.127
- composite z-score [13]: 0.717
- composite z-score [14]: 1.36
- composite z-score [15]: 0.477
- composite z-score [16]: -0.123
- composite z-score [17]: 0.336
- composite z-score [18]: 0.182
- composite z-score [19]: 0.152
- composite z-score [20]: 1.21

Compound: COC(=O)[C@@]1(Cc2ccccc2)[C@H]2c3cc(C(=O)N(C)C)n(Cc4ccc(C)o4)c3C[C@H]2CN1C(=O)c1ccccc1
- composite z-score [1]: 0.527
- composite z-score [2]: 2.33
- composite z-score [3]: 1.57
- z-score [4]: -2.02 (inactive)
- composite z-score [5]: 0.93
- composite z-score [6]: 0.502
- composite z-score [7]: 0.857
- composite z-score [8]: 0.897
- composite z-score [9]: -1.11
- composite z-score [10]: 1.44
- composite z-score [11]: 0.946
- z-score [12]: -2.49
- composite z-score [13]: 0.0319
- composite z-score [14]: 1.69
- composite z-score [15]: 1.26
- composite z-score [16]: 0.69
- composite z-score [17]: 1.95
- composite z-score [18]: 0.728
- composite z-score [19]: 1.29
- composite z-score [20]: 0.76
